According to PubChem BioAssay (NCATS):
Records with an inconclusive call do not appear. A call without a number means that no potency is given here. Calls of active or inactive are those of the source. The call rests on the fitted dose curve; in most records, active means well fitted inhibition curve with a large enough effect; inconclusive means small, poorly fitted or top-dose-only effect; inactive means flat fitted curve, though single readings scatter.

Experiment: qHTS to identify inhibitors of the type 1 interferon - major histocompatibility complex class I in skeletal muscle: primary screen against the NCATS LOPAC collection (AID 1347405);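 further: human myoblasts with HiBiT tag on endogenous HLA-B stimulated by IFN-beta; lytic HiBiT luminescence reporting HLA-B protein level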
Conditions: iHSKM muscle cells, IFN-b-induced MHC-I HiBiT luminescence, 24 h; series mostly up to 45.9 µM
Procedure, shortened: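 IFN-beta-stimulated (4 ng/ml) HLA-B HiBiT knock-in myoblasts, compound-treated 24 hrs up to 46 uM final; signal via LgBiT complementation and furimazine luminescence.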
Potency means the concentration at half of the fitted maximal effect.

Structure (SMILES)	Potency
c1ccc(C2CC2)c(OCC2=NCCN2)c1	inactive
C[C@@H]1O[C@@H](O[C@H]2C[C@@H](O)[C@]3(CO)[C@H]4[C@H](O)C[C@]5(C)[C@@H](C6=CC(=O)OC6)CC[C@]5(O)[C@@H]4CC[C@]3(O)C2)[C@H](O)[C@H](O)[C@H]1O	44.7 nM (active)
CCC1(C2=NCCN2)Cc2ccccc2O1 (stereo not drawn)	inactive
CC(O)(CS(=O)(=O)c1ccc(F)cc1)C(=O)Nc1ccc(C#N)c(C(F)(F)F)c1 (stereo not drawn)	inactive
CC(=O)[C@H]1CC[C@H]2[C@@H]3CC[C@H]4C[C@](C)(O)CC[C@]4(C)[C@H]3CC[C@]12C	inactive
Nc1ccncc1	inactive
COc1ccccc1N1CCNCC1	inactive
N#CC(C#N)=Cc1ccc(O)c(O)c1	inactive
CCCN1CCC[C@@H]2Cc3nc(N)ncc3C[C@H]21	inactive
NCC(O)c1ccc(O)cc1 (stereo not drawn)	inactive
Cc1ccc(S(=O)(=O)N[C@@H](CCCCN)C(=O)CCl)cc1	inactive
Cn1c(CCCC(=O)O)nc2cc(N(CCCl)CCCl)ccc21	inactive
CC[C@@H](CO)NC(=O)[C@@H]1C=C2c3cccc4[nH]cc(c34)C[C@H]2N(C)C1	inactive
NCC(CC(=O)O)c1ccc(Cl)cc1 (stereo not drawn)	inactive
CCCN1CCC[C@@H]2Cc3[nH]ncc3C[C@H]21	inactive
CC[C@@H](CO)NC(=O)[C@@H]1C=C2c3cccc4c3c(cn4C)C[C@H]2N(C)C1	inactive
O=C1NCN(c2ccccc2)C12CCN(CC1COc3ccccc3O1)CC2 (stereo not drawn)	inactive
Cc1cccc(C)c1NC(=O)CN1CCCC1=O	inactive
NCC1(CC(=O)O)CCCCC1	inactive
CC(CCc1ccccc1)NC(C)C(O)c1ccc(O)cc1 (stereo not drawn)	inactive
Cc1cccc(C)c1NC1=NCCCS1	inactive
COc1ccc(C(CN(C)C)C2(O)CCCCC2)cc1 (stereo not drawn)	inactive
CC(=O)[C@H]1CC[C@H]2[C@@H]3CC[C@H]4C[C@H](O)CC[C@]4(C)[C@H]3C(=O)C[C@]12C	inactive
CN1C[C@H](CNC(=O)OCc2ccccc2)C[C@@H]2c3cccc4c3c(cn4C)C[C@H]21	inactive
NN=C(N)N	inactive
Cc1ncc(CNC(=O)N(CCCl)N=O)c(N)n1	inactive
CC(C)=CCOc1c2occc2cc2ccc(=O)oc12	inactive
CNCC(O)c1ccc(O)cc1 (stereo not drawn)	inactive
